According to PubChem BioAssay (Tox21):
Inconclusive results are not listed. Activity calls are given as the source filed them. Calls follow the shape of the dose curve; as a rule, active = well fitted curve in the direction sought with a large enough effect in the repeat runs; inconclusive = weak or mixed curves; inactive = no such curve, though single readings can be large; an effect the other way counts as inactive or inconclusive.

Key:
[1] = A CellTox Green Cytotoxicity Assay to monitor cytotoxicity in HEK293 cells - 40 hour (AID 1224871); also: nearly all actives have a fitted effect of over 45% in size
Procedure, shortened: (§1)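 Fluorescence intensity, read at 0, 8, 16, 24, 32 and 40 h of compound treatment, reflected dye binding to DNA of dead HEK293 cells; compounds (23 nL, DMSO) were added 5 h after plating cells with reagent.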

[2] = qHTS RealTime-Glo MT Cell Viability Assay in HEK293 cells - 16 hour (AID 1224872); also: top concentration of the series differs between compounds; nearly all actives have a fitted effect of over 50% in size
Procedure, shortened: (§2)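 Tox21 10K qHTS, HEK293, 600 cells/well, RealTime-Glo reagent co-dispensed with cells; 5 h preincubation, compound by pintool, 37 C, luminescence at 0–40 h.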

[3] = qHTS RealTime-Glo MT Cell Viability Assay in HepG2 cells - 8 hour (AID 1224873); also: nearly all actives have a fitted effect of over 55% in size
Procedure, shortened: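 Real-time viability: cells seeded at 600 per well together with NanoLuc and cell-permeant prosubstrate, compounds added after 5 h incubation. Luminescence tracked at 0, 8, 16, 24, 32 and 40 h of exposure.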

[4] = qHTS RealTime-Glo MT Cell Viability Assay in HEK293 cells - 40 hour (AID 1224874); settings: RealTime-Glo luminescence; max response: active compounds read low; also: nearly all actives have a fitted effect of over 50% in size
Procedure, shortened: (§3)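 Viable HEK293 cells reduce a cell-permeant prosubstrate; the product diffuses out and is consumed by NanoLuc in the medium to give light. Compounds went in after a 5 h incubation and plates were read over the treatment course.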

[5] = A CellTox Green Cytotoxicity Assay to monitor cytotoxicity in HEK293 cells - 24 hour (AID 1224875); also: series mostly up to about 77 µM; nearly all actives have a fitted effect of over 45% in size
Procedure, shortened: as §1

[6] = A CellTox Green Cytotoxicity Assay to monitor cytotoxicity in HepG2 cells - 16 hour (AID 1224876); also: nearly all actives have a fitted effect of over 45% in size
Procedure, shortened: (§4)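 Using 1536-well format, dye-containing HepG2 suspension was seeded, allowed 5 h at 37 C/5% CO2, dosed by pintool with compounds, positive and negative controls, and imaged for fluorescence across 40 h.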

[7] = qHTS RealTime-Glo MT Cell Viability Assay in HepG2 cells - 32 hour (AID 1224877); also: nearly all actives have a fitted effect of over 55% in size
Procedure, shortened: (§5)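 Cells + NanoLuc/prosubstrate dispensed (600 cells/well) → 5 h at 37 C/5% CO2 → compounds in DMSO transferred → 40 h incubation at 37 C, luminescence read at 0, 8, 16, 24, 32, 40 h.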

[8] = A CellTox Green Cytotoxicity Assay to monitor cytotoxicity in HepG2 cells - 24 hour (AID 1224878); also: nearly all actives have a fitted effect of over 45% in size
Procedure, shortened: as §4

[9] = A CellTox Green Cytotoxicity Assay to monitor cytotoxicity in HepG2 cells - 40 hour (AID 1224879); also: nearly all actives have a fitted effect of over 40% in size
Procedure, shortened: as §4

[10] = qHTS RealTime-Glo MT Cell Viability Assay in HEK293 cells - 0 hour (AID 1224880)
Procedure, shortened: as §3

[11] = A CellTox Green Cytotoxicity Assay to monitor cytotoxicity in HEK293 cells - 32 hour (AID 1224881); also: nearly all actives have a fitted effect of over 40% in size
Procedure, shortened: as §1

[12] = A CellTox Green Cytotoxicity Assay to monitor cytotoxicity in HepG2 cells - 0 hour (AID 1224882); also: nearly all actives have a fitted effect of over 35% in size
Procedure, shortened: as §4

[13] = A CellTox Green Cytotoxicity Assay to monitor cytotoxicity in HepG2 cells - 32 hour (AID 1224883); also: nearly all actives have a fitted effect of over 50% in size
Procedure, shortened: as §4

[14] = A CellTox Green Cytotoxicity Assay to monitor cytotoxicity in HEK293 cells - 8 hour (AID 1224884); also: nearly all actives have a fitted effect of over 35% in size
Procedure, shortened: as §1

[15] = qHTS RealTime-Glo MT Cell Viability Assay in HepG2 cells - 16 hour (AID 1224885); also: nearly all actives have a fitted effect of over 50% in size
Procedure, shortened: as §5

[16] = qHTS RealTime-Glo MT Cell Viability Assay in HEK293 cells - 24 hour (AID 1224886)
Procedure, shortened: as §2

[17] = qHTS RealTime-Glo MT Cell Viability Assay in HEK293 cells - 8 hour (AID 1224887)
Procedure, shortened: as §3

[18] = A CellTox Green Cytotoxicity Assay to monitor cytotoxicity in HEK293 cells - 16 hour (AID 1224888); also: nearly all actives have a fitted effect of over 35% in size
Procedure, shortened: as §1

[19] = qHTS RealTime-Glo MT Cell Viability Assay in HepG2 cells - 0 hour (AID 1224889); also: nearly all actives have a fitted effect of over 50% in size
Procedure, shortened: as §5

[20] = A CellTox Green Cytotoxicity Assay to monitor cytotoxicity in HepG2 cells - 8 hour (AID 1224890); also: nearly all actives have a fitted effect of over 45% in size
Procedure, shortened: as §4
% is scaled to controls: 0 for no effect and ±100 for the full control effect.

CC(C)Cc1nccs1
inactive: Potency [1] | Potency [2] | outcome [3] | max response [4] 3.56% | Potency [5] | Potency [6] | Potency [7] | Potency [8] | Potency [9] | Potency [10] | Potency [11] | Potency [12] | Potency [13] | Potency [14] | outcome [15] | Potency [16] | Potency [17] | Potency [18] | Potency [19] | Potency [20]

Cc1ccc2ccccc2c1[N+](=O)[O-]
inactive: Potency [1] | Potency [2] | outcome [3] | max response [4] 5.94% | Potency [5] | Potency [6] | Potency [7] | Potency [8] | Potency [9] | Potency [10] | Potency [11] | Potency [12] | Potency [13] | Potency [14] | outcome [15] | Potency [16] | Potency [17] | Potency [18] | Potency [19] | Potency [20]

CC(C(=O)O)c1ccc2c(c1)Cc1cccnc1O2 (centres undefined)
inactive: Potency [1] | Potency [2] | outcome [3] | max response [4] 1.21% | Potency [5] | Potency [6] | Potency [7] | Potency [8] | Potency [9] | Potency [10] | Potency [11] | Potency [12] | Potency [13] | Potency [14] | outcome [15] | Potency [16] | Potency [17] | Potency [18] | Potency [19] | Potency [20]

CC/C=C/CCO
inactive: Potency [1] | Potency [2] | outcome [3] | max response [4] -11.5% | Potency [5] | Potency [6] | Potency [7] | Potency [8] | Potency [9] | Potency [10] | Potency [11] | Potency [12] | Potency [13] | Potency [14] | outcome [15] | Potency [16] | Potency [17] | Potency [18] | Potency [19] | Potency [20]

CC(C)=CCCC(C)C=O (centres undefined)
inactive: Potency [1] | Potency [2] | outcome [3] | max response [4] 3.8% | Potency [5] | Potency [6] | Potency [7] | Potency [8] | Potency [9] | Potency [10] | Potency [11] | Potency [12] | Potency [13] | Potency [14] | outcome [15] | Potency [16] | Potency [17] | Potency [18] | Potency [19] | Potency [20]

CCCC(=O)OCCC(C)C
inactive: Potency [1] | Potency [2] | outcome [3] | max response [4] -1.39% | Potency [5] | Potency [6] | Potency [7] | Potency [8] | Potency [9] | Potency [10] | Potency [11] | Potency [12] | Potency [13] | Potency [14] | outcome [15] | Potency [16] | Potency [17] | Potency [18] | Potency [19]

O=C1c2ccccc2C(=O)c2c1ccc(O)c2O
inactive: Potency [1] | Potency [2] | outcome [3] | max response [4] -2.45% | Potency [5] | Potency [6] | Potency [7] | Potency [8] | Potency [9] | Potency [10] | Potency [11] | Potency [12] | Potency [13] | Potency [14] | outcome [15] | Potency [16] | Potency [17] | Potency [18] | Potency [19] | Potency [20]

CCCCCCCCCCCCSCCOCCO
inactive: Potency [1] | Potency [2] | outcome [3] | max response [4] -17.3% | Potency [5] | Potency [6] | Potency [7] | Potency [8] | Potency [9] | Potency [10] | Potency [11] | Potency [12] | Potency [13] | Potency [14] | outcome [15] | Potency [16] | Potency [17] | Potency [18] | Potency [19] | Potency [20]

CC/C=C\CCO
inactive: Potency [1] | Potency [2] | outcome [3] | max response [4] 15.9% | Potency [5] | Potency [6] | Potency [7] | Potency [8] | Potency [9] | Potency [10] | Potency [11] | Potency [12] | Potency [13] | Potency [14] | outcome [15] | Potency [16] | Potency [17] | Potency [18] | Potency [19] | Potency [20]

Cc1ccc2c(Cl)cc(Cl)c(O)c2n1
inactive: Potency [1] | Potency [2] | outcome [3] | max response [4] -5.73% | Potency [5] | Potency [6] | Potency [7] | Potency [8] | Potency [9] | Potency [10] | Potency [11] | Potency [12] | Potency [13] | Potency [14] | outcome [15] | Potency [16] | Potency [17] | Potency [18] | Potency [19] | Potency [20]

CCCC1CCOC(C)S1 (centres undefined)
inactive: Potency [1] | Potency [2] | outcome [3] | max response [4] 4.04% | Potency [5] | Potency [6] | Potency [7] | Potency [8] | Potency [9] | Potency [10] | Potency [11] | Potency [12] | Potency [13] | Potency [14] | outcome [15] | Potency [16] | Potency [17] | Potency [18] | Potency [19] | Potency [20]

Sc1nc(S)nc(S)n1
inactive: Potency [1] | Potency [2] | outcome [3] | max response [4] 5.08% | Potency [5] | Potency [6] | Potency [7] | Potency [8] | Potency [9] | Potency [10] | Potency [11] | Potency [12] | Potency [13] | Potency [14] | outcome [15] | Potency [16] | Potency [17] | Potency [18] | Potency [19] | Potency [20]

O=[N+]([O-])c1ccccc1CCO
inactive: Potency [1] | Potency [2] | outcome [3] | max response [4] 16.6% | Potency [5] | Potency [6] | Potency [7] | Potency [8] | Potency [9] | Potency [10] | Potency [11] | Potency [12] | Potency [13] | Potency [14] | outcome [15] | Potency [16] | Potency [17] | Potency [18] | Potency [19] | Potency [20]

CC(O)C(C)O (centres undefined)
inactive: Potency [1] | Potency [2] | outcome [3] | max response [4] 12.1% | Potency [5] | Potency [6] | Potency [7] | Potency [8] | Potency [9] | Potency [10] | Potency [11] | Potency [12] | Potency [13] | Potency [14] | outcome [15] | Potency [16] | Potency [17] | Potency [18] | Potency [19] | Potency [20]
